Results as given in PubChem BioAssay (NCI).
This is part of a sample that, as a whole, favours compounds with a hit. Of some 79,000 tested, about 15% had one in any assay. The source made the active and inactive calls. Rule as the data show it: active = growth inhibition above about 70%; inactive = the rest.

Columns and labels:
[1] = NCI Yeast Anticancer Drug Screen. Data for the rad50 strain (AID 155);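 also: 0% = growth of vehicle-only cultures of the same strain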; conditions: S. cerevisiae rad50 strain growth inhibition; at 50.0 µM; stronger effect = higher value
How it was run: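 Genetically altered yeast (DNA repair pathway); compound treatment; growth inhibition vs vehicle ctrl.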

[2] = NCI Yeast Anticancer Drug Screen. Data for the mec2-1 strain (AID 157); conditions: S. cerevisiae mec2-1 strain, at 50.0 µM, stronger effect = higher value
How it was run: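 mec2-1 yeast strain, carrying an alteration in DNA damage repair or cell cycle control, was exposed to compounds; growth inhibition was measured relative to vehicle-treated controls.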

[3] = NCI Yeast Anticancer Drug Screen. Data for the sgs1 mgt1 strain (AID 161);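 also: 0% = growth of cultures given vehicle only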; conditions: S. cerevisiae sgs1 mgt1 strain, at 50.0 µM, stronger effect = higher value
How it was run: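 Compounds are added to genetically altered yeast, and growth is compared with cultures given vehicle alone to give percent inhibition.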

[4] = NCI Yeast Anticancer Drug Screen. Data for the cln2 rad14 strain (AID 165);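 also: 0% = growth equal to vehicle treated cultures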; conditions: S. cerevisiae cln2 rad14 strain, at 50.0 µM, stronger effect = higher value
How it was run: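 Yeast carrying cln2 and rad14 alterations (cell cycle control and DNA damage repair) were exposed to compounds. Growth inhibition was measured against vehicle-treated controls.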

[5] = NCI Yeast Anticancer Drug Screen. Data for the bub3 strain (AID 167); conditions: S. cerevisiae bub3 mutant strain, at 50.0 µM, stronger effect = higher value
How it was run: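 Yeast carrying a defined mutation is treated with each compound, and growth is compared with that of vehicle-exposed cells to give inhibition.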

[6] = NCI Yeast Anticancer Drug Screen. Data for the mlh1 rad18 strain (AID 175); conditions: S. cerevisiae mlh1 rad18 strain growth inhibition; at 50.0 µM; stronger effect = higher value
How it was run: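 Growth inhibition of the yeast strain was measured after compound exposure and expressed relative to vehicle-treated controls. The strain carries defined defects in DNA damage repair.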

Measured: growth inhibition

NC1CC2NC3CCCCC3NC2CC1N (stereo not given)
inactive: [1] 14.8% | [2] 6.25% | [3] -0.6% | [4] 19.5% | [5] -22.4% | [6] 6.55%

C1=CC2C=CC(C=C1)[PH+]2c1ccccc1.C1=CC2C=CC(C=C1)[PH+]2c1ccccc1.[C-]#[O+].[C-]#[O+].[C-]#[O+].[Fe] (stereo not given)
inactive: [1] -20.1% | [2] 4.4% | [3] -6.6% | [4] 26.1% | [5] 10.6% | [6] -4.85%

CCOC(CCCN1CCC2(CC1)C(=O)N(C)CN2c1ccccc1)(OCC)c1ccc(F)cc1
inactive: [1] 8.45% | [2] 20.8% | [3] 16.4% | [4] 2.3% | [5] 30.2% | [6] 25.2%

CN1C(=O)c2ccccc2NC(=O)C12O[C@@H]2c1ccccc1 (stereo not given in full)
inactive: [1] 0.05% | [2] -19.7% | [3] -4.95% | [4] 14.3% | [5] -9.7% | [6] -16.9%

CO[C@@]12[C@@H]3N[C@@H]3CN1C1=C(C(=O)C(Nc3ccc(O)cc3C)=C(C)C1=O)[C@@H]2COC(N)=O
inactive: [1] 61% | [2] 29.1% | [3] 20% | [4] 44.4% | [5] -14.6%
active: [6] 71%

CCN(CC)C(=S)Cl
inactive: [1] -35.4% | [2] -29.4% | [3] -0.5% | [4] -2.15% | [5] 19.1% | [6] -24.5%

N#C[S-].N#C[S-].[Ni+2].c1ccc([PH+](c2ccccc2)c2ccccc2)cc1.c1ccc([PH+](c2ccccc2)c2ccccc2)cc1
inactive: [1] 35.5% | [2] 33.7% | [3] 50% | [4] 14.3% | [5] 34.2% | [6] 63%

O=C(Nc1ccc(S(=O)(=O)F)cc1)/C(=C\c1ccc([N+](=O)[O-])cc1)c1cccc(Cl)c1
inactive: [1] 12.4% | [2] 4.3% | [3] -18.2% | [4] 31.4% | [5] -0.7% | [6] 11.1%

Cc1ccc(C(=O)C(C)N)cc1C (stereo not given)
inactive: [1] -13.6% | [2] -13% | [3] -17.8% | [4] 15.2% | [5] 1.6% | [6] 22.4%

C1CN([PH+](N2CC2)N2CC2)CCO1.C1CN([PH+](N2CC2)N2CC2)CCO1.[Cl][Pt][Cl]
inactive: [1] 5.3% | [2] 26.6% | [3] 10% | [4] -8.85% | [5] -3.35% | [6] 22.7%

CN(C)CCCN1CCCCC1
inactive: [1] 8.7% | [2] -0.65% | [3] -4.45% | [4] 3.8% | [5] 7.05% | [6] -8%

CN(N)c1ccc([N+](=O)[O-])cc1[N+](=O)[O-]
inactive: [1] -5.75% | [2] -39.1% | [3] -29.8% | [4] -6.2% | [5] -3.2% | [6] -39.1%

[N-]=[N+]=Nc1ccnc2cc(Cl)ccc12
inactive: [1] -29.9% | [2] -5.55% | [3] -9.05% | [4] -68% | [5] -5.45% | [6] -10.7%

CC(C)CC(C)OC(=O)Cc1ccccc1 (stereo not given)
inactive: [1] 39% | [2] 14.5% | [3] 31.1% | [4] -6.9% | [5] 7.8% | [6] 31.2%

CN1C(=O)N(C)C(O)C(Cl)(Cl)C1=O (stereo not given)
inactive: [1] -4.75% | [2] 10.1% | [3] 13.6% | [4] 30.6% | [5] 26.1% | [6] 11.6%

C[N+](C)(C)CC1(COC(=O)C(O)(c2ccccc2)c2ccccc2)CCCCC1
inactive: [1] -3.5% | [2] 6.45% | [3] -16.8% | [4] -7.2% | [5] -2.95% | [6] 5.05%

CCN=C=NCCCN(C)C
inactive: [1] -18.8% | [2] -8.8% | [3] -23.1% | [4] 0.25% | [5] -41.2% | [6] -6.35%

O=S(c1ccc(Cl)cc1)c1ccc(Cl)cc1
inactive: [1] 1.55% | [2] 17.9% | [3] 33.5% | [4] -66.2% | [5] 13.6% | [6] 19.1%

S=P(Oc1cc(Cl)c(Cl)cc1Cl)(N1CCOCC1)N1CCOCC1
inactive: [1] 37.1% | [2] 8.85% | [3] 42% | [4] 35% | [5] 12.3% | [6] 19.9%

CCCCCCCCCCCCCCCC(=O)OCC1OC(OC)C2NP(=O)(N(CCCl)CCCl)OC1C2O (stereo not given)
inactive: [1] 35.4% | [2] -13.3% | [3] -40.4% | [4] -20.9% | [5] 66.7%
active: [6] 73%

COc1cc([As](=O)(O)O)c(OC)cc1N
inactive: [1] -9.7% | [2] 6.6% | [3] -0.9% | [4] -55.7% | [5] 5.5% | [6] -17.1%

CP1(=O)CC23CCCCC2(C1)O3 (stereo not given)
inactive: [1] 2% | [2] -29.9% | [3] -3.3% | [4] -44.2% | [5] -15% | [6] -7.9%

CC(=O)C1CCC2C3CCC4CC(O)CCC4(C)C3CCC12C (stereo not given)
inactive: [1] 6.2% | [2] -59% | [3] 16.8% | [4] 26.8% | [5] 10% | [6] -7.3%

O=C1OC[C@@H]2Cc3c([nH]c4ccccc34)[C@@H](c3cc(O)c(O)c(O)c3)N12
inactive: [1] 12.1% | [2] -1.2% | [3] 20.8% | [4] 7.4% | [5] 10.7% | [6] -51.6%

COc1cc(C2c3cc4c(cc3C(O)[C@H]3COC(=O)[C@@H]23)OCO4)cc(OC)c1O (stereo not given in full)
inactive: [1] -36.4% | [2] -28.7% | [3] -28.8% | [4] 16.6% | [5] 6.55% | [6] -7.9%

CC(C)(C)OP(O)(=S)OC(C)(C)C
inactive: [1] 14.5% | [2] 13.2% | [3] 15.8% | [4] 15.2% | [5] 16.1% | [6] 9.55%

COc1ccc2c(c1)C1(C)CCN(CCc3ccccc3)C(C2)C1C (stereo not given)
inactive: [1] 24.9% | [2] 15.4% | [3] 20.7% | [4] 0.05% | [5] 6.25% | [6] 24.4%

CCOC(=O)C12CCC(=O)C=C1CN(C)CC2 (stereo not given)
inactive: [1] -2.25% | [2] 0.1% | [3] -3.3% | [4] -17.1% | [5] -13.2% | [6] 0.8%

O=C(N/N=C/c1ccc(N(CCCl)CCCl)cc1)c1ccc(N(CCCl)CCCl)cc1
inactive: [1] 30.6% | [2] 4.65% | [3] 26.6% | [4] 37.8% | [5] 4.55% | [6] 7.9%

Cn1cc(C(=O)C[n+]2ccccc2)c2ccccc21
inactive: [1] -20.4% | [2] -0.45% | [3] -18.3% | [4] 3.7% | [5] -30.1% | [6] -5.45%

Cn1c[n+](C)nn1
inactive: [1] -2.75% | [2] -12.8% | [3] -1.3% | [4] -29.1% | [5] -3.25% | [6] -18.2%

CC(=O)OCC1OC([Se-])C(OC(C)=O)C(OC(C)=O)C1OC(C)=O.N#CCC[PH+](CCC#N)CCC#N.[Au+] (stereo not given)
inactive: [1] 7.35% | [2] 6.75% | [3] -4.55% | [4] -15.8% | [5] 1.75% | [6] 10.1%

c1ccc2c(c1)ccc1sc3c([n+]12)CCC3
inactive: [1] -0.9% | [2] -5.65% | [3] -18.2% | [4] -14.5% | [5] 2.4% | [6] -5.3%

C[C@]12CC[C@H]3[C@@H](CC[C@]4(O)C[C@@H](O)CC[C@]34CO)[C@@]1(O)CC[C@@H]2C1=CC(=O)OC1
inactive: [1] -6.1% | [2] -23.1% | [3] -17.6% | [4] 0.45% | [5] 1.35% | [6] -16.9%

CN1CCC2(CC1)COCc1ccccc12
inactive: [1] -9.4% | [2] -5.55% | [3] -2.7% | [4] -19.1% | [5] 11.2% | [6] 4.8%

CSCCC(NC(=O)C(Cc1ccccc1)NC(=O)CNC(=O)CNC(=O)C(N)Cc1ccc(O)cc1)C(=O)O (stereo not given)
inactive: [1] 12.4% | [2] 2.2% | [3] -6.45% | [4] 26.2% | [5] 14.4% | [6] 16.2%

Cc1ccccc1/C(=C/c1ccc([N+](=O)[O-])cc1)C(=O)Nc1ccc(S(=O)(=O)F)cc1
active: [1] 97.1% | [2] 95.5% | [3] 96.3% | [4] 96.3% | [5] 96.5% | [6] 97.5%

O=C(Cl)OC1CS(=O)(=O)CC1O (stereo not given)
inactive: [1] -6.6% | [2] 1% | [3] -2.5% | [4] -34.6% | [5] 4.45% | [6] 0.25%

ClCCN(CCCl)c1ncnc2c1ncn2Cc1ccccc1
inactive: [1] 2.9% | [2] 17.4% | [3] 15.6% | [4] -12.6% | [5] -1.95% | [6] -0.4%

OC[C@@H](O)[C@@H](O)CO
inactive: [1] 3.2% | [2] -0.25% | [3] -12.1% | [4] 15.2% | [5] -5.55% | [6] 10.1%
